# Results as given in ChEMBL document CHEMBL1961873, “Compounds: GSK PKIS; Assays: Nanosyn kinase panel” (2012).
# Assays:
# [1] = molecular target: T1, Tyrosine-protein kinase receptor TYRO3 (Homo sapiens) (UniProt Q06418); settings: at 1 µM
# T1 sequence (whole entry): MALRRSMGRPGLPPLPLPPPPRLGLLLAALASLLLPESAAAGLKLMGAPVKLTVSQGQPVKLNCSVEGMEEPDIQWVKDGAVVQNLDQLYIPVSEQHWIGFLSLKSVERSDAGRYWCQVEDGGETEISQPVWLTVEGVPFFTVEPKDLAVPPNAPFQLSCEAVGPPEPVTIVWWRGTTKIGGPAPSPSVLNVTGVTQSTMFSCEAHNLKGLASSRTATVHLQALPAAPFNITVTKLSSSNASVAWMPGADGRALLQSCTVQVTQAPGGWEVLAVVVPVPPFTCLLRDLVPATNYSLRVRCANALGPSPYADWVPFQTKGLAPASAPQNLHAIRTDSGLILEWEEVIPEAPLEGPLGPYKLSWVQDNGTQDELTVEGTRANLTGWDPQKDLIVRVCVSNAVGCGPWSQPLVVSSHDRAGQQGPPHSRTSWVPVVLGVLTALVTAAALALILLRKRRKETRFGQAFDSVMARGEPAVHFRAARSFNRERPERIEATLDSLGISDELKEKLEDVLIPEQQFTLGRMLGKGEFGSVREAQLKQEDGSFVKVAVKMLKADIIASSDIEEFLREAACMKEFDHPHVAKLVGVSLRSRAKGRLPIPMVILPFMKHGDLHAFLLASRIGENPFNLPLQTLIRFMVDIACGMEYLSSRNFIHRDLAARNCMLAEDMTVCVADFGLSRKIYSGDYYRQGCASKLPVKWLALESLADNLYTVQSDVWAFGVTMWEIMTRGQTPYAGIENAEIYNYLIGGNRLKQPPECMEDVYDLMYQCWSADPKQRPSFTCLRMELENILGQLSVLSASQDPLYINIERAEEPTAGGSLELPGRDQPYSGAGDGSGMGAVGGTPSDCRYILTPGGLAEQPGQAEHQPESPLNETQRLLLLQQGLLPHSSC
# [2] = molecular target: Tyrosine-protein kinase Yes (Homo sapiens) (UniProt P07947); settings: at 0.1 µM
# Chain of Tyrosine-protein kinase Yes (Homo sapiens) (P07947 2-543 limits assumed): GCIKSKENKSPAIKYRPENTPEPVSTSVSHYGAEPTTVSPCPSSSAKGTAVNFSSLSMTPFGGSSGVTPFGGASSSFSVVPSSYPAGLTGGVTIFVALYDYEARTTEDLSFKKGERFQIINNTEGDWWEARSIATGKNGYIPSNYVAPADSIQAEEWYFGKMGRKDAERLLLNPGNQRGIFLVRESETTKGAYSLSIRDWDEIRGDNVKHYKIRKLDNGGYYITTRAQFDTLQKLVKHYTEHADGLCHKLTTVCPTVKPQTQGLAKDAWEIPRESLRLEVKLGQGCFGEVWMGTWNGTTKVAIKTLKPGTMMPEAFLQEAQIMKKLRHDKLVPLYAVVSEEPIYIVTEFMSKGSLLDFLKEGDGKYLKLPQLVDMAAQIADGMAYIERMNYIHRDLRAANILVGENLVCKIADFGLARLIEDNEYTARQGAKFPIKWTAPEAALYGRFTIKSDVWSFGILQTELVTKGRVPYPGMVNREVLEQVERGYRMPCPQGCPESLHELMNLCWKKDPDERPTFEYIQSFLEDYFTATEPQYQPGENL
# [3] = molecular target: Tyrosine-protein kinase Yes (Homo sapiens) (UniProt P07947); settings: at 1 µM
# [4] = molecular target: T2, Tyrosine-protein kinase ZAP-70 (Homo sapiens) (UniProt P43403); settings: at 0.1 µM
# T2 sequence (whole entry): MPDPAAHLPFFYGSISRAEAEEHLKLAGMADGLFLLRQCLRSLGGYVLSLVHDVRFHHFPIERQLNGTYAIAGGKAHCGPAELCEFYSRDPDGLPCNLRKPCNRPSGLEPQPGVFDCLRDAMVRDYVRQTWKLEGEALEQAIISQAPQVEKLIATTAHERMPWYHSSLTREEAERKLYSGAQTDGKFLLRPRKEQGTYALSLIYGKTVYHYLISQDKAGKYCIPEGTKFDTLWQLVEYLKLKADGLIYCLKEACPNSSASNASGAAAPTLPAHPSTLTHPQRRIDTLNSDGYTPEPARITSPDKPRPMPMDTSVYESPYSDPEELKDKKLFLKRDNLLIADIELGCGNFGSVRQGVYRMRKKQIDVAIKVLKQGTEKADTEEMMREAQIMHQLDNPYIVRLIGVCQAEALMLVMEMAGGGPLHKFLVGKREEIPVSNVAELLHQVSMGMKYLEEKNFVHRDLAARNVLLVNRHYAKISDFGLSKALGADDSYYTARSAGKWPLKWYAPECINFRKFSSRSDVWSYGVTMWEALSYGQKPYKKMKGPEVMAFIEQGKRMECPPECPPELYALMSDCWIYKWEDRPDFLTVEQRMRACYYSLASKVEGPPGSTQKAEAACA
# [5] = molecular target: T2, Tyrosine-protein kinase ZAP-70 (Homo sapiens); settings: at 1 µM
# [6] = molecular target: Serine/threonine-protein kinase B-raf (Homo sapiens) (UniProt P15056); settings: at 0.1 µM
# Chain of Serine/threonine-protein kinase B-raf (Homo sapiens) (P15056 whole entry): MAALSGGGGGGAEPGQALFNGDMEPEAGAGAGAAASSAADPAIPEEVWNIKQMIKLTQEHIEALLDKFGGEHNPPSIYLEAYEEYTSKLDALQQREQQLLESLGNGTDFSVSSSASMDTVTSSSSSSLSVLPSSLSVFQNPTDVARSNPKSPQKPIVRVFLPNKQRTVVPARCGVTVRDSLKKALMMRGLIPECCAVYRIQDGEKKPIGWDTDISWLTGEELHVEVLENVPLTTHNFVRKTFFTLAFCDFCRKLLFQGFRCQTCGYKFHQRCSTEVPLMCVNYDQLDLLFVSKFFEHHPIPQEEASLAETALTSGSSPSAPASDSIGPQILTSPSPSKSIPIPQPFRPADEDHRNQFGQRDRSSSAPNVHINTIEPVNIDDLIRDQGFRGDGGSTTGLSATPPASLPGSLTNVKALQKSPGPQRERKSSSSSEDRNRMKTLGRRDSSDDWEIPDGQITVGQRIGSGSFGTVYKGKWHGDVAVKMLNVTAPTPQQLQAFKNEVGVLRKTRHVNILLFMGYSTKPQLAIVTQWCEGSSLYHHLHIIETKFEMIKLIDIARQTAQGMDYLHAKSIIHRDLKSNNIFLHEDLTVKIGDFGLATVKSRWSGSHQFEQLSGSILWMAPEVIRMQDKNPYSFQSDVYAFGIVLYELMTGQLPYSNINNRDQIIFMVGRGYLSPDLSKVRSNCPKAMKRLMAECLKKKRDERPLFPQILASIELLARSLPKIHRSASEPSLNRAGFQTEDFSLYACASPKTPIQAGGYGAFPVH
# [7] = molecular target: Serine/threonine-protein kinase B-raf (Homo sapiens) (UniProt P15056); settings: at 1 µM
# [8] = test system: Serine/threonine-protein kinase B-raf (Homo sapiens), P15056 [V600E]; settings: at 0.1 µM
# Chain of Serine/threonine-protein kinase B-raf (Homo sapiens), P15056 [V600E] (P15056 whole entry V600E): as the sequence (P15056 whole entry) above, with V600E counted along it
# [9] = test system: Serine/threonine-protein kinase B-raf (Homo sapiens), P15056 [V600E]; settings: at 1 µM
# [10] = molecular target: RAF proto-oncogene serine/threonine-protein kinase (Homo sapiens) (UniProt P04049); settings: at 0.1 µM;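 note: values are mean CRAF kinase inhibition from profiling of the GSK Published Kinase Inhibitor Set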
# Chain of RAF proto-oncogene serine/threonine-protein kinase (Homo sapiens) (P04049 whole entry): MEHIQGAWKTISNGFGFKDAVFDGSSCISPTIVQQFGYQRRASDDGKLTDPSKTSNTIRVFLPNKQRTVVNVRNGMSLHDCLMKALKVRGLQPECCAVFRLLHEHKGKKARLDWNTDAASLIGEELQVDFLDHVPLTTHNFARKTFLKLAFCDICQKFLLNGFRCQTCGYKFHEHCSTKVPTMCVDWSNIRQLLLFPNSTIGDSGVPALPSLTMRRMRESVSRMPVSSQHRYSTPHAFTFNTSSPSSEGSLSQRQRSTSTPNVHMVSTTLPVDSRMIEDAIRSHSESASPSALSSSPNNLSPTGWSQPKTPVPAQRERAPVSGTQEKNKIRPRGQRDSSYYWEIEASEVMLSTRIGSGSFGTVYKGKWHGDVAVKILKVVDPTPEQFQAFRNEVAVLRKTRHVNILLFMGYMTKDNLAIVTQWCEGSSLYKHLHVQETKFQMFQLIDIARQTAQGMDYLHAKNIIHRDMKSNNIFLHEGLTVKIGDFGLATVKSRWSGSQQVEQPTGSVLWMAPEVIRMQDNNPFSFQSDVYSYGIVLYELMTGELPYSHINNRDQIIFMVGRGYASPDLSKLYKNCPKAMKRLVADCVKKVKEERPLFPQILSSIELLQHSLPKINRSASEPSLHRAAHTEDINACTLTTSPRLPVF
Structure (SMILES),inhibition [1] [%],inhibition [2] [%],inhibition [3] [%],inhibition [4] [%],inhibition [5] [%],inhibition [6] [%],inhibition [7] [%],inhibition [8] [%],inhibition [9] [%],inhibition [10] [%]
COC(=O)Nc1nc2cc(Oc3cccc(NC(=O)Nc4cc(C(F)(F)F)ccc4F)c3)ccc2[nH]1,-0.81,0.2,3.07,0.93,1.74,-0.27,4.25,0.34,6.29,-0.45
NCc1ccc(-c2nc(-c3ccc(Cl)c(O)c3)c(-c3ccncc3)[nH]2)cc1,5.26,5.85,37.7,0.84,1.92,–,–,–,–,6.34
CC1=C(C(=O)Nc2ccc3[nH]ncc3c2)C(c2ccc(F)cc2)NC(=O)N1 (stereo not drawn),2.1,2.93,3.94,2.76,1.91,3.64,5.71,2.81,6.38,1.97
N#Cc1c(NC(=O)c2cccc3ccccc23)sc2c1CCCC2,2.06,3.08,2.43,2.19,4.42,4.29,5.63,4.43,5.4,-0.45
Cc1nn(C)c2cc(N(C)c3ccnc(Nc4cccc(S(N)(=O)=O)c4)n3)ccc12,29.9,9.9,45.6,-2.66,16,4.26,7.71,4.01,6.87,-2.36
CCn1c(-c2nonc2N)nc2cnc(Oc3cccc(NC(=O)c4ccc(OCCN5CCOCC5)cc4)c3)cc21,2.81,3.49,4.67,-1.7,-1.56,4.86,6.86,5.41,5.71,-0.87
Nc1ncnc2occ(-c3ccc(NC(=O)Nc4cc(C(F)(F)F)cc(C(F)(F)F)c4)cc3)c12,29.6,1.45,11.7,2.13,–,3.58,7.33,2.27,7.76,4.46
CCn1c(-c2nonc2N)nc2ccncc21,-0.39,1.81,-1.91,7.67,3.68,2.92,2.33,1.64,3.84,6.58
COc1cc(C=NNc2ncnc3c2cnn3-c2ccccc2)ccc1O,33.5,21.5,64.9,3.12,9.72,2.6,2.66,2.03,2.54,-0.56
COc1cc2ncn(-c3cc(O[C@H](C)c4ccccc4Cl)c(C(N)=O)s3)c2cc1OC,37.6,4.24,17.8,2.5,7.57,4.31,3.59,4.51,3.77,1.34
CS(=O)(=O)CCNCc1nc(-c2ccc3ncnc(Nc4ccc(F)c(Cl)c4)c3c2)cs1,3.05,-0.53,9.54,-0.36,-0.71,1.66,3.47,1.41,3.88,-0.76
NS(=O)(=O)c1ccc(N/N=C2\C(=O)Nc3ccc(C(=O)NCCc4c[nH]cn4)cc32)cc1,21.7,2.67,11.8,1.45,5.13,7,16.5,6.04,15.9,-2.7
Nc1ncnc2occ(-c3ccc(NC(=O)Nc4cccc(C(F)(F)F)c4)cc3)c12,32.2,7.17,45.7,1.4,1.43,7.07,13.3,5.78,13.5,0.71
COc1cc2c(cc1Nc1nc(N3CCc4ccccc43)c3cc[nH]c3n1)N(C(=O)CN(C)C)CC2,1.54,-0.07,-1.83,1.18,–,1.69,2.22,1.91,1.68,-4.52
NC(=O)c1ccc(-c2nc(-c3ccccn3)c(-c3ccc4c(c3)OCO4)[nH]2)cc1,1.12,2.51,7.17,0.96,-2.34,–,–,–,–,-6.15
O=C1NC(=O)C(c2ccccc2Cl)=C1Nc1cccc(O)c1,1.2,1.06,-1.97,1.65,0.4,3.05,3.21,3.01,2.95,4.73
CCn1c(-c2nonc2N)nc2c(C#CC(C)(C)O)nc(OC[C@@H](N)c3ccccc3)cc21,0.45,0.68,0.4,-0.65,-0.38,-0.61,3.45,-0.86,3.32,-1.41
COc1cc(C)c(NC(=O)CN(C)C)cc1Nc1nc(Nc2cccc(F)c2C(N)=O)c2cc[nH]c2n1,7.81,2.05,-2.14,–,3.93,2.75,6.44,3.06,6.56,-0.92
CCCN1CCC(Oc2cc(Nc3nc(Nc4cccc(F)c4C(N)=O)c4cc[nH]c4n3)c(OC)cc2Cl)CC1,1.14,1.16,1.57,-1.5,0.24,2.31,24.1,1.35,23.7,-1.14
CCn1c(-c2nonc2N)nc2cncc(C(=O)N3CC[C@H](N)C3)c21,6.78,1.84,5.96,-1.89,-1.69,6.39,7.03,7.1,6.82,12.6
CN1CCC(C(=O)Nc2n[nH]c3nnc(-c4ccccc4)cc23)CC1,5.28,3.36,3.47,4.09,5.43,7.26,7.83,8.27,7.58,16.6
COc1cc2ncn(-c3cc(O[C@@H](C)c4ccccc4Cl)c(C(N)=O)s3)c2cc1OC,6,6.69,33.2,–,2.45,5.9,5.17,4.21,4.64,-0.12
CC(=O)Nc1cccc(C#Cc2cncnc2Nc2ccc(OCc3cccc(F)c3)c(Cl)c2)n1,1.63,4.46,10.7,2.6,-0.49,-1.65,-3.08,-2.42,-2.04,0.47
CC1=C(C(=O)Nc2ccc3[nH]ncc3c2)C(c2ccc3ccccc3c2)CC(=O)N1 (stereo not drawn),6.2,16.6,62.9,3.08,2.98,8.21,43.5,8.51,45.2,1.05
Cc1cccc(-c2n[nH]cc2-c2ccc3ncccc3n2)n1,1.88,1.95,9.98,3.21,1.47,1.47,1.32,0.26,1.23,-0.77
CS(=O)(=O)CCN(CC#N)Cc1ccc(-c2ccc3ncnc(Nc4ccc(OCc5cccc(F)c5)c(Cl)c4)c3c2)o1,2.22,-1.67,2.4,-3.82,-0.8,4.46,1.74,1.42,2.17,0.21
Nc1nc(-c2ccc3c(c2)C(=Cc2cc(Br)c(O)c(Br)c2)C(=O)N3)cs1,2.67,-4.7,6.08,0.01,-1.62,4.51,13.7,3.07,14.7,2.35
